Compound activity: PubChem, Broad Institute
PD-1 reversal: reversal of PD-1 mediated T-cell inhibition. primary human CD4 T cells, PD-L1 beads, CellTiter-Glo 96 h. activation, % (test concentration not listed). 29,000 tested, under 10 active. AID 2316; call rule not given here
NOMO-1 viab: STK33 inhibitor candidate reducing NOMO-1 cell viability; NOMO-1 AML viability, CellTiter-Glo luminescence, 72 h; inhibition, % (concentration not given with the values); 37,000 compounds, 7.5% hits; in the data active means inhibition above about 80%; inconclusive means no clear call, values can overlap the other calls
STK33 kin inh: inhibitors of human STK33 kinase. ADP-Glo luminescence, MBP substrate. AID 2322. 27,000 compounds, 0.44% hits. inhibition, % at 12.5 µM. Q9BYT3; in the data active means inhibition above about 20%; inconclusive means no clear call, values can overlap the other calls
Target sequence (Q9BYT3 whole entry, looked up): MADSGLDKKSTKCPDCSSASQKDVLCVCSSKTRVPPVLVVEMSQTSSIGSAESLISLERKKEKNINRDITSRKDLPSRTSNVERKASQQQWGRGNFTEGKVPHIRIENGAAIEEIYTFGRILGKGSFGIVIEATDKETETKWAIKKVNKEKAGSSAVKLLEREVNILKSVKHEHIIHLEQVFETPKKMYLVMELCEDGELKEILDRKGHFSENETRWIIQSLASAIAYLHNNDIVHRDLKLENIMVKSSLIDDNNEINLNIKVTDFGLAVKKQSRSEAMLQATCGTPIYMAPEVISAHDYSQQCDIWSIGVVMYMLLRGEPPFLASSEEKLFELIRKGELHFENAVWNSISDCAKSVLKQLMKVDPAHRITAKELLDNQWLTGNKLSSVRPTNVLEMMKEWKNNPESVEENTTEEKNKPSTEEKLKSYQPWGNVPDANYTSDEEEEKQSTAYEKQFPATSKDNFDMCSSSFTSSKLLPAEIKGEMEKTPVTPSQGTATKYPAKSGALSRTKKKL
Each line names hits and unclear results; the compound was inactive in the other large screens; ! = not active in a repeat. Only a selection was taken, and hits are over-represented in it overall.

C[C@H](CO)N1C[C@H](C)[C@@H](CN(C)Cc2ccc(C(F)(F)F)cc2)Oc2ccc(NC(=O)Nc3ccccc3)cc2C1=O	none (no result: PD-1 reversal, STK33 kin inh)
Cc1cc(C(=O)Nc2cccc3c2O[C@@H](CN(C)Cc2ccc(C(=O)Nc4ccccc4N)cc2)[C@H](C)CN([C@H](C)CO)C3=O)n(C)n1	none (no result: STK33 kin inh)
COc1ccc2c(c1)CCC1C2CC[C@@]2(C)C1CC[C@@H]2O (some centres undefined)	none (no result: PD-1 reversal)
O=C(Nc1ccccc1C(=O)O)c1ncn[nH]1	none
CNCCC(Oc1ccc(C(F)(F)F)cc1)c1ccccc1 (centres undefined)	NOMO-1 viab 119!
C[C@H](CO)N1C[C@H](C)[C@H](CN(C)Cc2ccc(Cl)c(Cl)c2)Oc2ccc(NC(=O)CCC(F)(F)F)cc2CC1=O	none
Fc1cc(F)c(NC(=S)N2CCOCC2)c(F)c1	none (no result: STK33 kin inh)
CNC(=O)CSCc1ccc(Br)cc1	none (no result: STK33 kin inh)
O=C(CC1(O)C(=O)N(Cc2cccc3ccccc23)c2ccccc21)c1ccco1 (centres undefined)	NOMO-1 viab 110.9 (no result: PD-1 reversal)
C[C@@H]1CCCCO[C@H](CN(C)Cc2ccc(C(F)(F)F)cc2)[C@@H](C)CN([C@H](C)CO)C(=O)c2cc(NS(=O)(=O)c3ccc(F)cc3)ccc2O1	NOMO-1 viab 100 (no result: PD-1 reversal, STK33 kin inh)
NC(=O)NC1C(=O)c2ccccc2OC1c1ccccc1 (centres undefined)	NOMO-1 viab 114.3 (no result: STK33 kin inh)
CCOC(=O)c1ccccc1NC(=O)CC1Sc2ccc(C(F)(F)F)cc2NC1=O (centres undefined)	none
CC(N=Cc1c(O)ccc2ccccc12)C12CC3CC(CC(C3)C1)C2 (centres undefined)	NOMO-1 viab 101 (no result: STK33 kin inh)
COc1ccc(CN2C(=O)C(O)(CC(=O)c3ccco3)c3ccccc32)cc1OC (centres undefined)	NOMO-1 viab 118.2 (no result: PD-1 reversal)
C[C@@H]1CN([C@@H](C)CO)C(=O)c2cc(NC(=O)CCC(F)(F)F)ccc2O[C@@H]1CN(C)Cc1ccc(Cl)c(Cl)c1	NOMO-1 viab 93
O=C(COc1cc(Cl)c(Cl)cc1Cl)Nc1ccccc1[N+](=O)[O-]	none (no result: PD-1 reversal)
Oc1ccc(CCCCC(CCc2ccc(O)cc2)O[C@@H]2OC[C@@H](O)[C@H](O)[C@H]2O)cc1 (some centres undefined)	none (no result: PD-1 reversal, NOMO-1 viab)
C[C@H]1CN([C@@H](C)CO)C(=O)Cc2cc(NC(=O)NC3CCCCC3)ccc2O[C@@H]1CN(C)Cc1ccncc1	none
COC(=O)c1c(NC(=O)COc2ccccc2)sc(C(N)=O)c1C	none
CCC(C)N1CCC2(CC1)N=c1c(c3c4c5c(C)c(O)c3c(O)c1=NC(=O)/C(C)=C\C=C[C@H](C)[C@H](O)[C@@H](C)[C@@H](O)[C@@H](C)[C@H](OC(C)=O)[C@H](C)[C@@H](OC)/C=C\O[C@@](C)(O5)C4=O)N2 (some centres undefined)	none (no result: PD-1 reversal)
C[C@@H]1CCCCO[C@@H](CN(C)Cc2ccccc2)[C@@H](C)CN([C@H](C)CO)C(=O)c2cc(NS(=O)(=O)c3ccccc3)ccc2O1	none
COC(=O)c1ccccc1S(=O)(=O)/C(C#N)=C/Nc1nc(SC)nc(C2CC2)n1	none (no result: STK33 kin inh)
CCOC(=O)c1cc2c(NC(C)=O)c(C(=O)OCC)sc2nc1C(F)(F)F	none
COC(=O)c1cccc(NC(=O)CSc2nnc(-c3cc(OC)cc(OC)c3)o2)c1	none
Cc1ccc(C(=O)CC2(O)C(=O)N(Cc3cccc4ccccc34)c3ccccc32)o1 (centres undefined)	none (no result: PD-1 reversal)
C/C=C(/C)C(=O)O[C@H]1[C@H](OC(=O)/C=C/c2ccccc2)[C@@]23C(CC1(C)C)[C@]1(CCC4[C@@]5(C)CC[C@H](O[C@@H]6O[C@H](C(=O)O)[C@@H](O)[C@H](O[C@@H]7O[C@H](CO)[C@H](O)[C@H](O)[C@H]7O[C@@H]7O[C@@H](C)[C@H](O)[C@@H](O)[C@H]7O[C@@H]7OC[C@](O)(CO)[C@H]7O)[C@H]6O[C@@H]6O[C@H](CO)[C@H](O)[C@H](O)[C@H]6O)C(C)(C)C5CC[C@@]4(C)[C@]1(C)C[C@H]2O)O[C@H]3O (some centres undefined)	NOMO-1 viab 120
COC(=O)c1ccc(CSc2n[nH]c(-c3ccccc3OC)n2)o1	NOMO-1 viab 114.4 (no result: PD-1 reversal)
CCNC(=S)N1N=C2c3ccccc3CCC2C1c1ccc(F)cc1 (centres undefined)	NOMO-1 viab 112.8 (no result: STK33 kin inh)
FC(F)(F)c1cc(C#CCN2CCCCC2)cc(C(F)(F)F)c1	none (no result: STK33 kin inh)
O=C(Nc1ccccc1Cl)C1CC(=O)n2ncnc2N1 (centres undefined)	none
Cc1ccc(NC(=O)CCn2cnc3ccccc3c2=O)cc1C	none
COc1ccc(OC)c(-n2c(CN3CCC(C(N)=O)CC3)nc3ccccc3c2=O)c1	none
S=C(CC(=S)N1CCOCC1)N1CCOCC1	NOMO-1 viab 86
CC12CCC3c4ccc(OC(=O)c5ccccc5)cc4CCC3C1CCC2O (centres undefined)	none (no result: PD-1 reversal)
COC(=O)c1cccc(NC(=O)CN(c2cccc(F)c2)S(C)(=O)=O)c1C	NOMO-1 viab 98 (no result: PD-1 reversal)
O=C1CSC2=NC3=C(CCc4ccccc43)C(c3cccs3)N12 (centres undefined)	none (no result: STK33 kin inh)
COc1ccc(NC(=O)Nc2nn(Cc3c(F)cccc3Cl)cc2Cl)cc1OC	none
Clc1ccc(C2=NN=C(N3CCCC3)SC2)cc1	NOMO-1 viab 99 (no result: STK33 kin inh)
CNC(=O)CN(c1cc([N+](=O)[O-])ccc1OC)S(C)(=O)=O	none
COc1ccc(OC)c(NC(=O)c2ccc(Cl)c(S(=O)(=O)Nc3ccc(C)cc3C)c2)c1	none (no result: PD-1 reversal)
CCOC(=O)c1sc(SC)c2c1CCCC21SCCS1	none (no result: STK33 kin inh)
CC(=O)Oc1c(I)c(=O)n(C)c2ccccc12	NOMO-1 viab 120.8
COC(=O)c1ccc(NC(=O)CN(c2ccc(F)c(Cl)c2)S(C)(=O)=O)cc1	none
COc1ccc(S(=O)(=O)N(C)C[C@H]2Oc3ccc(NC(=O)NC4CCCCC4)cc3CC(=O)N([C@@H](C)CO)C[C@H]2C)cc1	none (no result: PD-1 reversal)
C/C=C(/C)C(=O)O[C@H]1[C@H](OC(=O)/C(C)=C\C)[C@]2(CO)[C@H](O)C[C@]3(C)C(=CCC4[C@@]5(C)CC[C@H](OC6OC(C(=O)O)C(O)C(OC7OC(C)C(O)C(OC8OC(CO)C(O)C(O)C8O)C7O)C6O)C(C)(C)C5CC[C@]43C)[C@@H]2CC1(C)C (some centres undefined)	NOMO-1 viab 122
O=c1[nH]c2ccc(Cl)cc2c2oc(-c3ccccc3)nc12	none
C[C@H]1CN([C@@H](C)CO)C(=O)c2cc(NC(=O)Nc3ccc(C(F)(F)F)cc3)ccc2O[C@H]1CN(C)Cc1ccc(-c2ccccc2)cc1	NOMO-1 viab 116.8 (no result: STK33 kin inh)
CCc1ccccc1NC(=O)CN(C)S(=O)(=O)c1ccc(Br)cc1	none
C[C@@H]1CCCCO[C@@H](CN(C)Cc2ccncc2)[C@@H](C)CN([C@H](C)CO)C(=O)c2cc(NS(=O)(=O)c3ccc(Cl)cc3)ccc2O1	none
COc1ccc(NC(=O)N(C)C[C@H]2Oc3c(NC(=O)Nc4ccc(C(F)(F)F)cc4)cccc3C(=O)N([C@H](C)CO)C[C@@H]2C)cc1	NOMO-1 viab 103 (no result: STK33 kin inh)
CC(C)NC(=O)N(C)C[C@H]1Oc2c(NC(=O)Nc3ccc(C(F)(F)F)cc3)cccc2C(=O)N([C@H](C)CO)C[C@H]1C	NOMO-1 viab 115 (no result: STK33 kin inh)
S=C1C=C(N2CCCCC2)CC(c2ccc(Cl)cc2)S1 (centres undefined)	none (no result: STK33 kin inh)
COC(=O)c1ccc(NC(=O)CSC(=S)N2CCOCC2)cc1	none
COC(=O)c1cn(CC(N)=O)c2ccccc12	none
NNC(=O)CNC(=O)c1ccccc1	none
C=C(CCCCCCCC(=O)O)C(=O)OC	none
O=C(ON1C(=O)c2ccccc2C1=O)c1ccco1	NOMO-1 viab 115.3 (no result: STK33 kin inh)
CCN(CC)c1nc2ccccc2c(=O)s1	none (no result: STK33 kin inh)
C[C@@H]1CN([C@@H](C)CO)C(=O)c2cccc(NC(=O)Nc3ccc(C(F)(F)F)cc3)c2O[C@@H]1CN(C)C(=O)Nc1ccc(F)cc1	none (no result: STK33 kin inh)
C[C@]12CCC3c4ccc(O)cc4CC[C@H]3C1CC[C@H]2O (some centres undefined)	NOMO-1 viab 96
